Screens as filed in PubChem.
Hits are enriched below; roughly 27% of the tested compounds scored in any of these assays.
CYP2C19 act – activators of human cytochrome P450 2C19. activation factor at 5 µM. 96,000 tested, under 10 active. AID 1025. recombinant CYP2C19, luciferin-H EGE luminescence; stronger effect = higher value; 0 = fully inhibited enzyme, 1 = untreated enzyme;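 active means activation factor of at least 2 at 5 µM in the primary screen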;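 further: 0 = wells with 2.5 mM tranylcypromine and 1 = vehicle-only wells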
CYP2C9 inh – inhibitors of human CYP2C9 | P11712 | 96,000 compounds, 20% hits | CYP2C9 Supersomes, luciferin-H conversion, luminescence | inhibition, % at 5 µM | AID 777;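 active means blocking of liver enzyme CYP2C9 beyond about 50% at 5 µM, limit read from the data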
CYP2C9 act – CYP2C9 (human) activation; P11712; recombinant CYP2C9, luciferin-H conversion, luminescence; stronger effect = higher value; factor 1 = untreated enzyme, 0 = blocked; activation factor at 5 µM; 96,000 compounds, 1.4% hits; AID 1024;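 active means activation factor of 2 or more for CYP2C9 at a 5 µM dose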;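 further: 0 = sulfaphenazole-blocked wells and 1 = vehicle-only wells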
Cav3 T inh – human Cav3.2 channel inhibition, primary screen; Cav3.2-expressing cells, Fluo-4 calcium fluorescence FDSS; stronger effect = lower value; B-score at 10 µM; 100,000 compounds, 4% hits;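 active means single-dose well whose peak fluorescence ratio is a statistical outlier from its plate by either plate-standardised score or position-corrected B-score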
CYP2C19 inhib – human CYP2C19 inhibition. P33261. CYP2C19 Supersomes, luciferin-H EGE luminescence, 30 min. inhibition, % at 5 µM. 96,000 compounds, 21% hits. AID 778;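 active means CYP2C19 inhibition above a set limit at 5 µM in the primary screen, cut at about 50% in these data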;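 further: plate controls were negative control wells for no effect and 2.5 mM tranylcypromine positive control for full effect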
* marks the source's active call; other numbers are inactive results; . = no result given.

SMILES	CYP2C19 act	CYP2C9 inh	CYP2C9 act	Cav3 T inh	CYP2C19 inhib
Nc1nc(Br)c2c(F)cccc2c1-c1ccc(F)cc1	0.8	29	0.7	-1.4	17
COc1cc(OC)cc(C(=O)NCCNC(=O)c2ccccc2)c1	0.5	46	0.5	.	53*
CCn1c(=O)c(C(=O)Nn2c(C)nc3ccccc3c2=O)c(O)c2ccccc21	1.1	24	0.8	-6.1*	-6
COCCCn1c(SCc2nc3ccccc3c(=O)[nH]2)nc2ccccc2c1=O	0.6	67*	0.3	0.55	36
CC(C)(C)OC(=O)NCCCCCNC(=O)c1[nH]cnc1C(=O)N[C@@H](CCCCNC(=O)OC(C)(C)C)C(=O)OC(C)(C)C	.	.	.	-2.7*	.
CC(NC(=O)C1CCCCC1)C(c1cccs1)N1CCN(C)CC1 (centres undefined)	.	.	.	0.62	.
COc1nc(C)ccc1-c1noc(-c2ccncc2)n1	.	.	.	-0.18	.
CCC(=O)NC(=S)Nc1cccc(NC(=O)c2ccc(Cl)cc2Cl)c1	0.9	-5	1	0.18	9
Cc1ccc(C(=O)/C=C/c2c[nH]c3ccccc23)cc1	0.3	69*	0.3	-1.1	68*
CCOc1ccc(NC(=O)C2CC=CCC2C(=O)O)cc1 (centres undefined)	1.1	-8	1.1	-0.046	-8
COc1ccc(OC)c(/C=N/N(C)c2ccccc2)c1	0.3	56*	0.4	-0.033	67*
CCC(=O)N1CCN(c2ccc(Cl)cc2NC(=O)c2ccc(N3CCCC3)c([N+](=O)[O-])c2)CC1	0.6	36	0.6	0.96	42
O=C(COc1ccccc1Cl)NCCCN1CCOCC1	0.4	3	1	-0.51	57*
C=CCn1c(SCC(=O)NCC2CCCO2)nnc1C1CCCCC1 (centres undefined)	0.9	15	0.9	0.57	8
CCc1c(C)nc2[nH]nc(NC(=O)C(F)(F)F)n2c1=O	1	10	0.9	-0.064	3
COc1ccc(C)cc1NC(=O)CN(c1ccc(F)cc1)S(C)(=O)=O	0.7	65*	0.3	0.048	31
CCCC1C(C#N)=C(N)Oc2n[nH]c(C(C)(C)C)c21 (centres undefined)	0.1	70*	0.3	-1.8	93*
CCOC(=O)N=S(=O)(Oc1ccc([N+](=O)[O-])cc1)c1ccc(Cl)cc1 (centres undefined)	.	.	.	-4.2*	.
O=C(CCc1ccccc1)Nc1nnc(-c2cccs2)o1	0.7	34	0.7	.	31
Cc1onc(-c2ccccc2Cl)c1C(=O)Nc1ccc(S(=O)(=O)NCC2CCCO2)cc1 (centres undefined)	0.7	67*	0.3	-0.49	29
CCN(CC)S(=O)(=O)c1ccc(C(=O)Oc2ccc3c(c2)OCO3)cc1	1	-1	1	0.46	-4
COc1ccc2c(c1)CCc1cc(C(=O)N3CCN(c4ccc(N5CCOCC5)nn4)CC3)sc1-2	1	3	1	.	-1
COc1ccc(SC[C@H](CC(C)C)N2CCN(CCc3ccccc3)CCC2=O)cc1	.	.	.	-2.5	.
CN(C)CCN1C(=O)C(=O)/C(=C(/O)c2ccc(F)cc2)C1c1ccccc1 (centres undefined)	1.1	7	0.9	0.54	-6
CCOC(=O)/C=C/S(=O)(=O)c1ccc(NC(C)=O)cc1	0.9	26	0.7	0.71	9
SMILES	CYP2C19 act	CYP2C9 inh	CYP2C9 act	Cav3 T inh	CYP2C19 inhib
CC(C)OC(=O)c1cn(-c2ccccc2)nc1-c1ccco1	1	22	0.8	-0.0018	3
COC(=O)CSC1=C(C#N)C(c2ccsc2)CC(=O)N1 (centres undefined)	.	.	.	0.98	.
O=C1CC(c2cccc(Br)c2)c2cc3c(cc2N1)CCC3 (centres undefined)	0.7	55*	0.5	.	29
COC(=O)c1ccc(-c2nc(-c3cccs3)no2)cc1	0.1	40	0.6	-0.71	91*
COC(=O)c1ccc(-c2ccc(C(=O)N3CCCN(C)CC3)cc2)cc1	0.9	-26	1.3	0.62	7
CCN1CCN(CC(=O)Nc2cccc(C)c2)C(=O)C1=O	.	.	.	-0.76	.
Cc1cc(C)cc(C(=O)O/N=C(\N)c2ccc(Br)cc2)c1	1.1	-247	3.5*	0.18	-13
O=C(Cn1nnc(-c2ccccc2)n1)NCc1cccs1	0.3	3	1	0.29	72*
